From PubChem BioAssay AID652115 (Broad Institute, 2013) come the findings set out here.

By inhibition is commonly meant the change of the read-out against control, counted positive when it falls.

Out of some 330,000 compounds screened, about 3,800 (1.2%) were called active. Many of the other results were omitted from the sample, so actives are more common in it than they were. A number with no mark means an inactive call. Rule as the data show it: active = inhibition above about 15%; inconclusive = no clear call, values can overlap the other calls; inactive = below that.

Chain of NAD-dependent protein deacylase sirtuin-5, mitochondrial (Homo sapiens) (Q9NXA8 whole entry, looked up): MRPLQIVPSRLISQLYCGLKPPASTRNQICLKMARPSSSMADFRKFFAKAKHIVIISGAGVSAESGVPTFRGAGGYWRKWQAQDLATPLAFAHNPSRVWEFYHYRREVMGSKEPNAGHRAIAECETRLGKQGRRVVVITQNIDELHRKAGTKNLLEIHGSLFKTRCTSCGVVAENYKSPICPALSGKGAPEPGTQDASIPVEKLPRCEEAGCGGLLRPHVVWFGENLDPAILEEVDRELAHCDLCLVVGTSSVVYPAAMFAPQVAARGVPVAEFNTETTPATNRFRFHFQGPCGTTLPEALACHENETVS

The assay addresses NAD-dependent protein deacylase sirtuin-5, mitochondrial (Homo sapiens) (UniProt Q9NXA8). Nature of the assay: SIRT5 desuccinylase inhibitors, primary screen, biochemical, fluorescence imaging, single point, set 5 (AID 652115). The note with it: Purified SirT5, succinyl-peptide AMC, trypsin-coupled fluorescence; at 15 µM; hits give high values.
On to `Cc1ccc(S(=O)(=O)N(C)C[C@@H]2OCc3ccccc3-c3c(n(C)c4ccccc34)C(=O)N([C@@H](C)CO)C[C@@H]2C)cc1`, for which the inhibition was 17.7% (active).
The value for `C[C@@H]1CN([C@@H](C)CO)C(=O)c2cc(/C=C/c3ccccc3)cnc2O[C@H]1CN(C)C(=O)Nc1ccc(C(F)(F)F)cc1` was 8.54%; that for `CO[C@H]1O[C@H](CO)[C@@H](OC(=O)Nc2ccccc2-c2ccccc2)[C@H](OC(=O)Nc2ccccc2)[C@H]1OC(=O)Nc1ccccc1` was 8.45%.
On to `C/C=C/c1ccccc1[C@@H]1[C@@H](CO)N(S(=O)(=O)c2cccc(F)c2)[C@H]1C#N`, for which the inhibition was 2.5%.
To `COc1ccc(NC(=O)Nc2ccc3c(c2)C(=O)N([C@H](C)CO)C[C@@H](C)[C@H](CN(C)CC2CCCCC2)OCCCC[C@@H](C)O3)cc1` belongs -2.57%; to `C=C1c2c(Cl)ccc(O)c2C(O)=C2C(=O)[C@]3(O)C(O)=C(C(N)=O)C(=O)[C@@H](N(C)C)[C@@H]3[C@@H](O)C12` (some centres not stated), 35.9% (active).
To `C[C@@H]1CN([C@H](C)CO)C(=O)c2cc(C#CC3CCCC3)cnc2O[C@H]1CN(C)S(C)(=O)=O` belongs -4.07%; to `N#Cc1c(C(F)(F)F)cc(-c2cccs2)nc1N1CCCCC1`, 5.73%.
The value for `COc1ccc(CN(C)C[C@H]2Oc3c(NS(=O)(=O)c4ccc(Cl)cc4)cccc3C(=O)N([C@H](C)CO)C[C@H]2C)cc1` was -3.94%.
Regarding `CO[C@@H]1CN(C)C(=O)c2cc(NC(=O)c3cnccn3)ccc2OC[C@@H](C)N(C(=O)C2CC2)C[C@@H]1C`, the inhibition was 2.16%.
The value for `COc1ccc(CCNS(=O)(=O)c2ccc(F)cc2)cc1OC` was -1.59%; that for `CN(C)C(CNC(=O)c1cc2ccccc2o1)c1ccccc1` (configuration not stated) was -2.25%.
To `O=C(NCC[C@@H]1CC[C@@H](NS(=O)(=O)c2cccc(F)c2)[C@H](CO)O1)C1CC1` belongs -0.786%; to `COc1cccc(S(=O)(=O)Nc2ccc3c(c2)C(=O)N(C)C[C@@H](OC)[C@@H](C)CN[C@@H](C)CO3)c1`, 5.28%.
The value for `CCCNC(=O)C[C@@H]1CC[C@H]2[C@H](COc3ccc(NC(=O)CCC)cc3C(=O)N2C)O1` was -0.672%; that for `O=C(NCCc1ccc(F)cc1)c1ccc(S(=O)(=O)N2CCCCC2)cc1` was -0.792%; that for `C[C@H](CO)N1C[C@H](C)[C@H](CN(C)CC2CC2)Oc2cc(-c3ccc(F)cc3)ccc2S1(=O)=O` was -4.28%.
With `COc1ccc2c3c(n(C)c2c1)[C@@H](CO)N(C(=O)Nc1cccc(F)c1)CC31CCN(Cc2nccs2)CC1`, the inhibition was 35.6% (active).
To `COCC(=O)N1C[C@H]2[C@@H](c3ccccc31)[C@@H](CO)N2C(=O)NC(C)C` belongs 0.583%.
For `COc1cccc(OCC(=O)Nc2ccccc2C(N)=O)c1`, the inhibition was 29.5% (active).
With `C[C@H]1CCCCO[C@H](CN(C)C(=O)Nc2ccccc2)[C@@H](C)CN([C@@H](C)CO)C(=O)c2cc(NC(=O)Nc3ccc4c(c3)OCO4)ccc2O1`, the inhibition is 11.6%.
In the case of `C[C@H]1CN([C@@H](C)CO)C(=O)c2cc(NC(=O)Nc3ccc4c(c3)OCO4)ccc2O[C@@H]1CN(C)CC1CCCCC1`, the inhibition is 6.87%.
The value for `CCCNC(=O)CCc1c(C)nc2c(c(C)nn2-c2ccccc2)c1C` was -2.55%; that for `Cc1cc(N2C(=O)C(O)=C(C(=O)c3ccc(C)o3)C2c2ccc(OCc3ccccc3)cc2)no1` (configuration not stated) was 19.4% (active); that for `C[C@@H]1CN([C@@H](C)CO)C(=O)c2cc(NC(=O)Cc3ccccc3)ccc2O[C@H]1CN(C)Cc1ccc(Cl)c(Cl)c1` was 14.1%.
To `COc1ccc2c3c(n(C)c2c1)[C@H](CO)N(C(=O)Nc1cccc(F)c1)CC31CN(Cc2nccs2)C1` belongs 2.85%; to `Cc1ccc(S(=O)(=O)Nc2ccc3c(c2)C(=O)N([C@@H](C)CO)C[C@@H](C)[C@H](CN(C)Cc2ccc(Cl)c(Cl)c2)OCCCC[C@@H](C)O3)cc1`, 17.4% (active).
Consider `COc1ccc(S(=O)(=O)N(C)C[C@@H]2OCCCC[C@H](C)Oc3ccc(NC(=O)NC(C)C)cc3C(=O)N([C@@H](C)CO)C[C@@H]2C)cc1`, for which the inhibition is 0.637%.
The value for `C[C@H](CO)N1C[C@H](C)[C@@H](CN(C)C(=O)NC2CCCCC2)Oc2c(NC(=O)Nc3ccc(F)cc3)cccc2C1=O` was 103% (active).
As for `O=C(NCCc1ccc(F)cc1)c1n[nH]c2ccccc12`, the inhibition was 9.38%.
The value for `O=S1(=O)CC(N2CCN(CCO)CC2)CN1Cc1cn(Cc2cccc(Cl)c2)nn1` (configuration not stated) was -5.71%; that for `O=C(Cc1ccc([N+](=O)[O-])cc1)NCCS(=O)(=O)N1CCN(c2ccccc2)CC1` was -5.2%.
The value for `NC(=O)c1ccc(Nc2ccc3c(c2)CCC3)c([N+](=O)[O-])c1` was 28.4% (active); that for `Cc1noc(C)c1S(=O)(=O)N(C)C[C@@H]1OCCCC[C@@H](C)Oc2ccc(NC(=O)c3ccccc3)cc2C(=O)N([C@H](C)CO)C[C@H]1C` was 0.24%; that for `CCOC(=O)[C@]12CCCC=C1N(CCC1=CCCCC1)C(=O)[C@H](CC(=O)N1CCN(C(=O)c3ccco3)CC1)C2` was 16.3% (active).
As for `COc1ccc(S(=O)(=O)Nc2ccc3c(c2)C(=O)N([C@H](C)CO)C[C@@H](C)[C@H](CN(C)Cc2ccccc2)O3)cc1`, the inhibition was 5.6%.
The value for `C[C@H]1CN([C@@H](C)CO)S(=O)(=O)c2ccc(C#CC3CCCC3)cc2O[C@H]1CN(C)C(=O)Cc1ccncc1` was -0.107%; that for `CO[C@@H]1CN(C)C(=O)c2cc(NC(=O)CC(F)(F)F)ccc2OC[C@H](C)N(S(=O)(=O)c2cn(C)cn2)C[C@H]1C` was 1.11%; that for `CCNC(=O)Nc1ccc2c(c1)C(=O)N(C)[C@H]1CC[C@H](CC(=O)NCC3CCCCC3)O[C@@H]1CO2` was 3.92%.
The value for `COC(=O)c1ccc(CSc2nnc(N)s2)o1` was 16% (active).
To `CCc1cccc(NC(=O)O[C@H]2[C@H](OC(=O)Nc3ccccc3-c3ccccc3)[C@H](OC(=O)Nc3ccccc3-c3ccccc3)[C@@H](OC)O[C@@H]2CO)c1` belongs 17.1% (active); to `CO[C@H]1CN(C)C(=O)c2cc(NC(=O)Nc3ccccc3F)ccc2OC[C@H](C)N(C)C[C@H]1C`, -12%.
With `CC1CCN(C(=S)c2cccc(O)c2)CC1`, the inhibition was 0.61%.
The value for `O=C(C[C@@H]1C=C[C@@H](NC(=O)C2CCC2)[C@H](CO)O1)NCC1CC1` was -2.09%; that for `CCCNC(=O)N(C)C[C@H]1Oc2ncc(-c3cccc(C#N)c3)cc2C(=O)N([C@@H](C)CO)C[C@H]1C` was 0.845%.
For the molecule `O=C(C[C@H]1C[C@@H]2c3cc(NC(=O)CC4CC4)ccc3O[C@@H]2[C@H](CO)O1)NCc1ccccn1`, the inhibition is -3.34%.
To `CCOC(=O)c1c(-c2ccccc2)oc2ccc(OCC(=O)NN)cc12` belongs 6.17%; to `O=C(C[C@@H]1CC[C@@H]2[C@H](COC[C@H](O)CN2Cc2cccc(C(F)(F)F)c2)O1)NCc1ccc(F)cc1`, 16.6% (active).
The value for `COc1ccc(Cl)cc1NC(=O)COc1ccc2c(c1)OCO2` was -11.6%; that for `Cc1ccc(S(=O)(=O)N[C@H]2CC[C@@H](CC(=O)N3CCc4ccccc4C3)O[C@H]2CO)cc1` was -2.83%.
As for `CCOc1cc(C)ccc1OCc1nnc(SCC(=O)Nc2cccc(C(=O)O)c2)n1-c1ccccc1`, the inhibition was 60.5% (active).
Turning to `COc1cccc(CNc2nc(NCc3cccs3)nc3ccsc23)c1`, the inhibition was -1.12%.
The value for `CC(C)NC(=O)N[C@H]1CC[C@@H](CCNC(=O)C2CCC2)O[C@@H]1CO` was -0.093%; that for `C[C@@H]1CN([C@@H](C)CO)C(=O)c2cc(C#C[C@@H](C)O)cnc2O[C@H]1CN(C)CC1CCOCC1` was -2.03%.
The value for `O=C(NCC[C@@H]1CC[C@H](NC(=O)C2CC2)[C@H](CO)O1)c1cnccn1` was 1.79%; that for `CC(C)c1ccc(C=NNc2ccc([N+](=O)[O-])cn2)cc1` was 1.24%.
To `COc1cccc(NC(=O)CN(C)CC(=O)Nc2ccc3c(c2)CCC3)c1` belongs 2.3%.
Regarding `N#CC(C#N)=CN=c1ccn(Cc2ccc(Cl)cc2Cl)cc1`, the inhibition is 16.1% (active).
To `C[C@H](NC(=O)C[C@@H]1CC[C@H](NC(=O)CN2CCOCC2)[C@H](CO)O1)c1ccccc1` belongs -3.17%; to `Cc1cc(C)cc(C(=O)NC2C(=O)N3C(C(=O)O)=C(CSc4nnc(C)s4)CSC23)c1` (configuration not stated), -0.622%; to `O=C(c1cccnc1)N1CC2(C1)[C@@H](c1ccccc1)[C@H](CO)N2C(=O)C1CCC1`, -1.71%.
As to `C/C(=N\Nc1nncc2ccccc12)c1ccc(Cl)c([N+](=O)[O-])c1`, the inhibition is 2.12%.
The value for `O=C(C[C@H]1CC[C@@H]2[C@H](COC[C@H](O)CN2S(=O)(=O)c2ccccc2)O1)N1CCOCC1` was -0.872%; that for `COc1cccc(S(=O)(=O)N(C)C[C@@H]2Oc3cc(C#CCN(C)C)ccc3S(=O)(=O)N([C@@H](C)CO)C[C@@H]2C)c1` was -0.424%.
To `CC(C)NC(=O)N(C)C[C@@H]1Oc2c(NC(=O)c3cnccn3)cccc2C(=O)N([C@@H](C)CO)C[C@@H]1C` belongs -2.42%.
As for `C[C@H]1CCCCO[C@@H](CN(C)C(=O)c2ccccc2)[C@@H](C)CN([C@@H](C)CO)C(=O)c2cc(NS(=O)(=O)c3ccccc3)ccc2O1`, the inhibition is 0.494%.
The value for `C[C@H](CO)N1C[C@H](C)[C@@H](CN(C)C)Oc2ncc(-c3cccc(F)c3)cc2C1=O` was -1.97%.
